Screening results (PubChem BioAssay)
PLCb3 inh – human PLC-beta3 inhibitors, primary screen, biochemical, fluorescence; 1-phosphatidylinositol 4,5-bisphosphate phosphodiesterase beta-3 (Homo sapiens), Q01970; Purified PLC-beta3, fluorogenic substrate; inhibition, % at 12.2 µM; 370,000 compounds, 0.18% hits; AID 720704, 2013; in the data active means inhibition above about 11%;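 further: 0% = median of compound wells on plate and 100% = full blocker control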
PLC-gamma1 inh – PLC-gamma1 enzyme inhibitors, primary screen, biochemical, fluorescence, purified enzyme; fluorogenic substrate; AID 720700, 2013; 1-phosphatidylinositol 4,5-bisphosphate phosphodiesterase gamma-1 (Homo sapiens), P19174; inhibition, % at 12.2 µM; 370,000 compounds, 0.84% hits; in the data active means inhibition above about 9.5%
UHRF1 MBD2 ctr – UHRF1 methylated DNA binding inhibitors, primary screen, counter-screen for MBD2 inhibitor project, biochemical, TR-FRET, human UHRF1, single concentration | E3 ubiquitin-protein ligase UHRF1 (Homo sapiens), Q96T88 | UHRF1 binding to methylated oligo | inhibition, % at 4.4 µM | 370,000 compounds, 0.75% hits; in the data active means inhibition above about 21%;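 further: UHRF1 SRA domain binding a hemimethylated CpG hairpin DNA probe; 0% = median of test compound wells and 100% = reference inhibitor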
LEDGF integ inh – blockers of LEDGF/p75-dependent integrase strand transfer – biochemical, TR-FRET, high throughput, primary screen; HIV-1 integrase (with human LEDGF/p75); TR-FRET IN-LEDGF/p75 DNA integration, Eu/Cy5; inhibition, % at 3.7 µM; 370,000 compounds, 0.64% hits; AID 743269, 2014;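 active means inhibition above the screen-wide mean plus 3 SD, cut at about 13% in these data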;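 further: signal is the Cy5 over europium emission ratio at 671 and 618 nm; 0% = plate median of compound wells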
MBD2 inh – inhibitors of MBD2 binding to methylated DNA, primary screen, biochemical, TR-FRET, DNA-binding domain, human. AID 686964, 2013. inhibition, % at 4.4 µM. MBD2 binding to methylated oligonucleotide. 370,000 compounds, 0.31% hits. Methyl-CpG-binding domain protein 2 (Homo sapiens), Q9UBB5; in the data active means inhibition above about 13%
IN multimer up – HIV-1 IN multimer formation enhancers, counter-screen for LEDGF/p75 integration inhibitor project, biochemical, TR-FRET; shares compounds with LEDGF integ inh; TR-FRET HIV-1 integrase multimerization; activation, % at 7.7 µM; 2,000 compounds, 17% hits; AID 1053131, 2014; in the data active means activation above about 8.9%
TR-FRET interf – TR-FRET optical interference artefacts, confirmation, artefact control for LEDGF/p75-dependent integration inhibitor project, biochemical, HIV-1 IN multimerization; shares compounds with LEDGF integ inh; TR-FRET optical interference counterscreen; inhibition, % at 7.7 µM; 2,000 tested, under 10 active; AID 1053135, 2014;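 active means inhibition above the mean over all tested compounds plus 3 SD, which no compound reached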;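 further: 0% = integrase with antibodies and DMSO and 100% = antibodies without integrase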
LEDGF integ conf – inhibitors of HIV-1 IN-LEDGF/p75 DNA integration, confirmation, biochemical, TR-FRET; shares compounds with LEDGF integ inh; TR-FRET LEDGF/p75-dependent HIV-1 integration; inhibition, % at 3.7 µM; 2,000 compounds, 36% hits; in the data active means inhibition above about 14%
Active calls of the source: *. Shown are actives, neighbours in structure and some others; about 2.4% of the full set was active somewhere.

`Cc1ccc(/C=N/Nc2nc(C)cc(C)n2)cc1` gave PLCb3 inh -8, PLC-gamma1 inh 0, UHRF1 MBD2 ctr 1, LEDGF integ inh 1 and MBD2 inh -2.
For CC(=O)c1sc(NC(=O)CCNC(=O)c2ccco2)nc1-c1ccccc1 the results were PLCb3 inh -5, PLC-gamma1 inh -2, UHRF1 MBD2 ctr 2, LEDGF integ inh -3 and MBD2 inh -1.
COc1cc(OC)c(OC)cc1/C=C/c1ccnc2ccccc12 was read as PLCb3 inh -102, PLC-gamma1 inh -84, UHRF1 MBD2 ctr -2, LEDGF integ inh 1 and MBD2 inh -1.
`COc1c(NC=O)c2c(c([N+](=O)[O-])c1OC)C(=O)OC2` gave PLCb3 inh 6, PLC-gamma1 inh 5, UHRF1 MBD2 ctr 4, LEDGF integ inh 14*, MBD2 inh -5, IN multimer up 0, TR-FRET interf 0 and LEDGF integ conf -1.
For O=C(CSc1nc2ccccc2c(=O)n1-c1ccc(Cl)cc1)NNC(=S)Nc1ccccc1 the results were PLCb3 inh 4, PLC-gamma1 inh 1, UHRF1 MBD2 ctr -4, LEDGF integ inh 3 and MBD2 inh -3.
Screening COC(=O)[C@]1(C)N[C@H](CN(C)S(=O)(=O)c2ccc(C(F)(F)F)cc2)[C@@H]2C(=O)N(C)C(=O)[C@@H]21 returned PLCb3 inh 2, PLC-gamma1 inh 2, UHRF1 MBD2 ctr -3, LEDGF integ inh 36*, MBD2 inh 1, IN multimer up -2, TR-FRET interf 8 and LEDGF integ conf -5.
For O=S1(=O)CC2c3ccccc3CN2CN1Cc1ccc(F)cc1 (stereo not drawn) the results were PLCb3 inh -11, PLC-gamma1 inh -9, UHRF1 MBD2 ctr -5, LEDGF integ inh 0 and MBD2 inh -1.
For O=C(NC1CCCC1)C(c1cccnc1)N(Cc1ccc(F)cc1)C(=O)c1csnn1 (stereo not drawn) the results were PLCb3 inh -5, PLC-gamma1 inh 3, UHRF1 MBD2 ctr 0, LEDGF integ inh 21*, MBD2 inh 1, IN multimer up 0, TR-FRET interf -2 and LEDGF integ conf -6.
`Cc1cc(C)cc(CC(=O)N2CCC2(C)C(=O)NS(=O)(=O)c2cccc(OC(F)F)c2)c1` (stereo not drawn) gave PLCb3 inh -3, PLC-gamma1 inh -2, UHRF1 MBD2 ctr -1, LEDGF integ inh 17*, MBD2 inh 0, IN multimer up 0, TR-FRET interf -1 and LEDGF integ conf -3.
Screening COc1ccccc1OCC(=O)N/N=C/C=C/c1ccc([N+](=O)[O-])o1 returned PLCb3 inh -32, PLC-gamma1 inh -19, UHRF1 MBD2 ctr 35*, LEDGF integ inh 38*, MBD2 inh 9, IN multimer up 11*, TR-FRET interf -57 and LEDGF integ conf 46*.
O=C(N/N=C\c1c(O)ccc2ccccc12)c1ccc(S(=O)(=O)N2CCCCC2)cc1 was read as PLCb3 inh -4, PLC-gamma1 inh -7, UHRF1 MBD2 ctr 1, LEDGF integ inh 41*, MBD2 inh -7, IN multimer up 0, TR-FRET interf 1 and LEDGF integ conf -5.
COc1ccc(CN2C(=O)c3cccnc3C2Nc2cc(Cl)ccc2OC)cc1 (stereo not drawn) was read as PLCb3 inh -1, PLC-gamma1 inh 2, UHRF1 MBD2 ctr 0, LEDGF integ inh 15*, MBD2 inh -8, IN multimer up -1, TR-FRET interf 7 and LEDGF integ conf 23*.
O=C(Nc1scc(-c2ccccc2)c1C(=O)O)c1ccc(F)cc1 was read as PLCb3 inh -85, PLC-gamma1 inh -79, UHRF1 MBD2 ctr 5, LEDGF integ inh 14*, MBD2 inh 2, IN multimer up 0, TR-FRET interf 3 and LEDGF integ conf 5.
Screening O=C(CSc1nnc(-c2ccc(Cl)cc2)n1Cc1ccco1)Nc1ccc(S(=O)(=O)Nc2nccs2)cc1 returned PLCb3 inh -7, PLC-gamma1 inh -1, UHRF1 MBD2 ctr 2, LEDGF integ inh 19*, MBD2 inh -2, IN multimer up 6, TR-FRET interf -21 and LEDGF integ conf 5.
O=C(O)c1[nH]c2ccccc2c1C(c1cc(Br)ccc1O)c1c(C(=O)O)[nH]c2ccccc12 was read as PLCb3 inh -17, PLC-gamma1 inh 7, UHRF1 MBD2 ctr -1, LEDGF integ inh 9 and MBD2 inh -2.
For CC1(C)Oc2ccc(C(=O)NC3CCCC3)cc2NC1=O the results were PLCb3 inh 2, PLC-gamma1 inh 0, UHRF1 MBD2 ctr 0, LEDGF integ inh 2 and MBD2 inh -2.
Nc1c(N(C(=O)Nc2ccc(Cl)c(Cl)c2)C2CCCC2)c(=O)[nH]c(=O)n1Cc1ccccc1 was read as PLCb3 inh 0, PLC-gamma1 inh -2, UHRF1 MBD2 ctr -1, LEDGF integ inh 14*, MBD2 inh 3, IN multimer up 1, TR-FRET interf -3 and LEDGF integ conf 1.
Cc1ccc(-c2c(C(=O)NC3CCCC3)oc(=O)c3ccccc23)cc1 was read as PLCb3 inh 3, PLC-gamma1 inh 8, UHRF1 MBD2 ctr 2, LEDGF integ inh 6 and MBD2 inh 4.
`O=C(OC1CC2CC1[C@H]1CCCCN1C2=O)N1CCN(c2ccccc2)CC1` (stereo partly drawn) gave PLCb3 inh 5, PLC-gamma1 inh 2, UHRF1 MBD2 ctr 0, LEDGF integ inh -1 and MBD2 inh -1.
COc1cccc(-c2ccc(C#N)c(=O)[nH]2)c1 was read as PLCb3 inh -155, PLC-gamma1 inh -122, UHRF1 MBD2 ctr -1, LEDGF integ inh 0 and MBD2 inh -8.
